Compound activity: PubChem BioAssay, National Center for Advancing Translational Sciences (NCATS)
Most compounds without a hit are left out; they make up all but 18% or so of the library.
IL1B secr inh: qHTS for Inhibitors of Inflammasome Signaling: IL-1-beta AlphaLISA Primary Screen; 4.7% of 360,000 active; activity change, % at 57.5 µM; THP-1 LPS/ATP IL-1B secretion, AlphaLISA, 16 h; hits give low values; in the data active means activity change below about -50%; inconclusive means mostly about -30% to -49%
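THP-1 cells pretreated 1 hr with compounds (up to 57.5 uM final), then stimulated with LPS (250 ng/mL final) plus ATP (1.25 mM final); secreted IL-1B measured by AlphaLISA after 16 hr, decreased signal indicating inhibition.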
DT40 TDP1 no CPT: qHTS for Inhibitors of human tyrosyl-DNA phosphodiesterase 1 (TDP1): qHTS in cells in absence of CPT; 15% of 420,000 active; AID 686978, 2013; DT40 Tdp1-/- hTDP1 cells, no CPT, ATP luminescence, 48 h; Potency, µM (highest dose often 46.2 µM), hits mostly inhibitors; further: nearly all actives have a fitted effect of over 55% in size
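Chicken DT40 Tdp1-/- cells complemented with human TDP1, screened without camptothecin (DMSO vehicle only), 400 cells/well. Compounds pin-transferred, cells incubated at 37 °C for at least 48 hr. Growth read as ATP-dependent luminescence (CellTiter-Glo, 30 min at RT).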
VP16 counter: VP16 counterscreen qHTS for inhibitors of ROR gamma transcriptional activity | Drosophila S2 Gal4-VP16 UAS-luciferase, luminescence, 20 h | Potency, µM (series often up to 53.6 µM), most hits filed as inhibitors | 3.5% of 310,000 active | AID 2546, 2010;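 further: Gal4-VP16 expression switched on by copper sulfate through the metallothionein promoter; nearly all actives have a fitted effect of over 50% in size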
TDP1 cell CPT: qHTS for Inhibitors of human tyrosyl-DNA phosphodiesterase 1 (TDP1): qHTS in cells in presence of CPT; Potency, µM (top dose mostly 46.2 µM), hits mostly inhibitors; 12% of 420,000 active; chicken DT40 Tdp1-/-;hTDP1 cells + 20 nM CPT, ATP luminescence, 48 h; AID 686979, 2013; further: nearly all actives have a fitted effect of over 55% in size
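Chicken DT40 Tdp1-/- cells complemented with human TDP1, 400 cells/well, exposed to compounds plus 20 nM camptothecin for at least 48 h at 37 C; viability read as ATP content by CellTiter-Glo luminescence.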
RORgamma inh: qHTS for inhibitors of ROR gamma transcriptional activity; 5.4% of 310,000 active; Drosophila S2 Gal4-RORgamma UAS-luciferase reporter, 20 h; Potency, µM (titrated, usually from 53.6 µM), most hits filed as inhibitors; Nuclear receptor ROR-gamma (Mus musculus), P51450; further: nearly all actives have a fitted effect of over 60% in size
Target sequence (P51450 whole entry, looked up, the tested form may be a part): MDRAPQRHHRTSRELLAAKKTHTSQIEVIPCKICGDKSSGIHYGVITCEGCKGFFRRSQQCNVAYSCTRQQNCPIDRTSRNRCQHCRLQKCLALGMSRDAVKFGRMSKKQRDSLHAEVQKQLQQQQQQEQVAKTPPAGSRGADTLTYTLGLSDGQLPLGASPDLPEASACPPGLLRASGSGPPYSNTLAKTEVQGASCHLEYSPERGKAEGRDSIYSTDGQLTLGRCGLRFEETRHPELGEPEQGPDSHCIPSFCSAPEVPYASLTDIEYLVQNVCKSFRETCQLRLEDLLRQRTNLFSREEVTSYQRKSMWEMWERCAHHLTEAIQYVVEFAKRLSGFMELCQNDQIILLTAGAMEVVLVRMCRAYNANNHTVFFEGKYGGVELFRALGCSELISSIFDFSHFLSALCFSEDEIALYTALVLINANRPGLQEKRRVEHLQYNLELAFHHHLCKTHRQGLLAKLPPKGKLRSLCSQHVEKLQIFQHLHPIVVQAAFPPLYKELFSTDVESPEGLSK
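Drosophila S2 cells stably expressing Gal4-DBD/mouse RORγ fusion under metallothionein promoter plus UAS-luciferase; compound 1 h, then 700 uM CuSO4 induction for 20 h at ambient temperature; inhibition read as reduced luminescence.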
LDHA block: qHTS assay for inhibitors of human lactate dehydrogenase; L-lactate dehydrogenase A chain (Homo sapiens), P00338; purified LDHA, NADH/diaphorase-resazurin fluorescence; hits give low values; activity change, % (values are at about 110 or 230 µM); 0.15% of 480,000 active; AID 1347041, 2019; in the data active means activity change below about -30%; inconclusive means mostly about -25% to -30%
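Human LDH5 at 2 nM final in Tris HCl pH 7.4 with 0.06 mM NADH and 0.2 mM pyruvate, reacted 5 minutes at room temperature. Remaining NADH coupled via diaphorase/resazurin; resorufin fluorescence read at 0 and 20 minutes, normalized to enzyme-free and DMSO wells.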
Large screens that a line does not name were inactive. Unless noted, the call rests on the fitted dose curve; in most records, active means well fitted curve in the direction sought with a large enough effect; inconclusive means small, poorly fitted or top-dose-only effect, or another doubt; inactive means no such curve, though single readings can be large; an effect the other way counts as inactive or inconclusive.

O=C(NCCc1ccccc1)/C(=C/c1ccco1)c1ccccc1	DT40 TDP1 no CPT inconclusive, VP16 counter inconclusive, TDP1 cell CPT 26µM
CCC(C)NC(=O)/C(=C/c1ccco1)c1ccccc1 (stereo not given)	DT40 TDP1 no CPT inconclusive, VP16 counter inconclusive, TDP1 cell CPT inconclusive
O=C(Nc1cccc(-c2cccc(F)c2)c1)C1CCN(CC2CCOC2)CC1 (stereo not given)	IL1B secr inh inconclusive, DT40 TDP1 no CPT inconclusive, TDP1 cell CPT inconclusive
CNC(=O)C(C#N)(Cc1cccc2ccccc12)Cc1cccc2ccccc12	none (no result: IL1B secr inh, DT40 TDP1 no CPT, VP16 counter, TDP1 cell CPT, RORgamma inh)
CC1CCCC(C)N1C(=O)c1ccc(S(=O)(=O)NCc2ccco2)cc1 (stereo not given)	DT40 TDP1 no CPT 23µM, TDP1 cell CPT inconclusive, RORgamma inh inconclusive
C=CCNC(=O)Nc1ccc(F)c(Cl)c1	none
CC1(C(=O)NCc2ccc(F)cc2)CN(S(C)(=O)=O)CC(=O)N1Cc1ccc2c(c1)OCO2 (stereo not given)	none (no result: IL1B secr inh, DT40 TDP1 no CPT, VP16 counter, TDP1 cell CPT, RORgamma inh)
CCc1nc2c(OCc3ccc(F)c(F)c3)cccn2c1N(C)C(=O)C(C)C	DT40 TDP1 no CPT inconclusive (no result: VP16 counter, RORgamma inh)
CCNC(=O)COC(=O)c1cc(C)n(-c2ccccc2)c1C	none
Cc1cc(C(=O)COC(=O)c2ccc[nH]c2=O)c(C)n1-c1ccccc1	VP16 counter 0.447µM, RORgamma inh 12.6µM
CC[C@@H]1/C=C(\C)C[C@H](C)C[C@H](OC)[C@H]2O[C@@](O)(C(=O)C(=O)N3CCCC[C@H]3C(=O)O[C@H](/C(C)=C/[C@@H]3CC[C@@H](O)[C@H](OC)C3)[C@H](C)[C@@H](O)CC1=O)[C@H](C)C[C@@H]2OC	VP16 counter inconclusive (no result: IL1B secr inh, DT40 TDP1 no CPT, TDP1 cell CPT, LDHA block)
CCc1ccc(NC(=O)CSc2cn(CC(=O)N3CCCC3)c3ccccc23)cc1	DT40 TDP1 no CPT inconclusive, TDP1 cell CPT 18.4µM (no result: IL1B secr inh, VP16 counter, RORgamma inh)
COCc1ccccc1CNC(=O)NC(c1ccccc1)c1ccccc1	none (no result: IL1B secr inh, DT40 TDP1 no CPT, VP16 counter, TDP1 cell CPT, RORgamma inh)
Oc1ccc(N=Cc2cccc3ccccc23)cc1	none (no result: IL1B secr inh, DT40 TDP1 no CPT, VP16 counter, TDP1 cell CPT, RORgamma inh)
COC(=O)C[C@H]1CC[C@H](NC(=O)Nc2ccccc2F)[C@@H](CO)O1	DT40 TDP1 no CPT 23µM, TDP1 cell CPT 23µM (no result: VP16 counter, RORgamma inh)
CCn1c2ccccc2c2cc(Nc3cc(C)nc4ncnn34)ccc21	DT40 TDP1 no CPT 0.58µM, VP16 counter inconclusive, TDP1 cell CPT 0.92µM, RORgamma inh 20µM
O=C(Nc1ccc(S(=O)(=O)N2CCCC2)cc1)c1ccc(CN2CCc3ccccc3C2)cc1	DT40 TDP1 no CPT 4.1µM, VP16 counter 1.4µM, TDP1 cell CPT 8.2µM, RORgamma inh 5.6µM
COc1ccc(N2COC3c4cccc5cccc(c45)C32)cc1 (stereo not given)	DT40 TDP1 no CPT 8.2µM, TDP1 cell CPT 5.8µM
OC(c1ccccc1)(c1nc(/C=C/c2ccc(C(F)(F)F)cc2)cs1)C(F)(F)F (stereo not given)	DT40 TDP1 no CPT 23µM, TDP1 cell CPT inconclusive (no result: VP16 counter, RORgamma inh)
COc1ccc(C)cc1NC(=O)CN(c1cc(C(F)(F)F)ccc1Cl)S(C)(=O)=O	DT40 TDP1 no CPT 16µM, TDP1 cell CPT inconclusive (no result: IL1B secr inh, VP16 counter, RORgamma inh)
O=[N+]([O-])c1ccc(S(=O)(=O)NCCN2CCOCC2)cc1	none
COc1cccc(-c2c(NC(=O)c3ccc([N+](=O)[O-])cc3)oc3ccc(Cl)cc3c2=O)c1	none (no result: IL1B secr inh, DT40 TDP1 no CPT, VP16 counter, TDP1 cell CPT, RORgamma inh)
COc1ccc(C(=O)Nc2cccc(-c3nc4ccccc4o3)c2C)cc1[N+](=O)[O-]	none (no result: IL1B secr inh, DT40 TDP1 no CPT, VP16 counter, TDP1 cell CPT, RORgamma inh)
O=C(NCc1coc(-c2cccs2)n1)c1ccc(S(=O)(=O)C(F)F)cc1	none (no result: IL1B secr inh, DT40 TDP1 no CPT, VP16 counter, TDP1 cell CPT, RORgamma inh)
Cc1cc(NC(=O)CSc2nnc(-c3ccccc3Cl)o2)no1	none
N/C(=N\OC(=O)C(c1ccccc1)c1ccccc1)c1ccncc1	DT40 TDP1 no CPT 29µM
CC(C)c1ccc(NC(=O)C(c2ccccc2)N(Cc2ccco2)C(=O)CC2NC(=O)NC2=O)cc1 (stereo not given)	IL1B secr inh -56, RORgamma inh inconclusive
COC(=O)c1ccc(NC(=O)CSc2cn(CC(=O)N3CCCCCC3)c3ccccc23)cc1	DT40 TDP1 no CPT 18.4µM, TDP1 cell CPT inconclusive (no result: IL1B secr inh, VP16 counter, RORgamma inh)
CC(C)Sc1ccc2nn(CC(=O)Nc3ccccc3F)c(=O)n2n1	none (no result: IL1B secr inh, DT40 TDP1 no CPT, VP16 counter, TDP1 cell CPT, RORgamma inh)
Cc1ccc(C)c(S(=O)(=O)Nc2cccc3cccnc23)c1	none (no result: IL1B secr inh, DT40 TDP1 no CPT, VP16 counter, TDP1 cell CPT, RORgamma inh)
Nc1cccc(C(=O)OCC(=O)c2ccccc2)c1	none
CCc1c(C)sc2nc(NCC(C)O)n3nc(-c4ccco4)nc3c12 (stereo not given)	none (no result: IL1B secr inh, DT40 TDP1 no CPT, VP16 counter, TDP1 cell CPT, RORgamma inh)
CCCCCNC(=O)c1ccc(Nc2ccc(-c3cccc(C)c3)nn2)cc1	none (no result: IL1B secr inh, DT40 TDP1 no CPT, VP16 counter, TDP1 cell CPT, RORgamma inh)
CCc1ccc(NC(=O)C2CCCN(S(=O)(=O)c3ccc(F)cc3)C2)cc1 (stereo not given)	DT40 TDP1 no CPT 7.3µM, TDP1 cell CPT 8.2µM (no result: IL1B secr inh, VP16 counter, RORgamma inh)
COc1ccc(OC)c2nc3c(cc12)CCC3	VP16 counter inconclusive, RORgamma inh 16µM
Cc1ccc(C)c(OCCCC(=O)O)c1	none
O=C(NC(=S)Nc1ccccc1)c1ccc(Br)o1	RORgamma inh 3.2µM
O=C(Nc1ccc(F)cc1)C1=C(c2ccccc2)SCCO1	none (no result: IL1B secr inh, DT40 TDP1 no CPT, VP16 counter, TDP1 cell CPT, RORgamma inh)
CC(C)(C)c1ccc(C(=O)N2CCC(c3noc(-c4ccc(S(=O)(=O)N5CCCC5)cc4)n3)CC2)cc1	DT40 TDP1 no CPT 18µM, TDP1 cell CPT 21µM (no result: IL1B secr inh, VP16 counter, RORgamma inh)
COc1ccccc1N1CCN(C(=O)c2cnc(N3CCOCC3)c3ccccc23)CC1	DT40 TDP1 no CPT 16µM, TDP1 cell CPT inconclusive (no result: IL1B secr inh, VP16 counter, RORgamma inh)
